The full list was thinned out, with hits kept by preference.
Pf Dd2 growth: inhibitors of Plasmodium falciparum Dd2 growth; P. falciparum Dd2 growth, SYBR Green, 72 h; Potency, µM (top dose mostly 28.9 µM), for the others: at the top dose activity, negative = inhibition, usual class: inhibitors; 120,000 tested, 4.3% active; AID 1347417; active = well fitted inhibition curve with a large enough effect;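 also: plate controls were DMSO vehicle for no effect and reference drug for full effect; nearly all actives have a fitted effect of over 65% in size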
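Infected erythrocytes (Dd2, 0.3% parasitemia, 2.5% hematocrit final) are added to compound in RPMI-1640/Albumax II medium, grown 72 h at 37C in low oxygen, then lysed with saponin/Triton-X containing SYBR Green and read by fluorescence.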
Active calls of the source: *; i = inactive; [ ] = another dose, or the depositor's remark. Potency is read from the fitted curve at half-maximal effect.

SMILES	Pf Dd2 growth
CCc1nc2c(c(-c3ccc(OC)cc3)n1)CCN(C(=O)c1ccccc1OC)CC2	-10%
CCCN1CCN(CCCNC(=O)Cn2c(-c3cccs3)cc3cc(Cl)ccc32)CC1	8.9µM*
Nc1cncc(-c2nccc(N3CCC(O)CC3)n2)c1	-11%
COCC1CN(C(C)=O)CC12CCN(Cc1ccc(F)c(F)c1)CC2 (stereo unspecified)	0%
CCCc1nc(C(=O)N[C@H]2COC[C@H]2Cc2cc(C)no2)cs1	0%
O=C(NC1CCCCC1)N1Cc2[nH]cnc2C[C@H]1c1nc(-c2ccc(Cl)cc2)no1	-24%[44.1 µM]
COc1ccc(NC(=O)c2nn(C)c3c2CSc2ccc(C)cc2-3)cc1OC	i
Cc1cn2nnc(C(=O)NCC3CCCCC3)c2c(=O)[nH]1	6.3µM*
Cc1ccc(Cl)cc1NC(=O)N1CCC(Oc2ncccc2C(=O)N2CCOCC2)C1 (stereo unspecified)	i
Cc1noc(C)c1S(=O)(=O)N1CCc2nn(C)c(=O)n2CC1	-5%
O=C(NC1CC1)[C@@H]1C[C@H](Oc2ccccc2)CN1C(=O)c1ccncc1	-3%
O=S(=O)(c1cccc(Cl)c1)n1c(/C=C/c2ccccc2Cl)nc2ccccc21	i
Cc1ccc2nc(-c3ccc(C)s3)c(Nc3ccc4c(c3)OCCO4)n2c1	15%
COc1ccc(NC(=O)C2(Cc3ccccc3)CCCCC(=O)N2)c(OC)c1 (stereo unspecified)	i
O=C(Nc1ccc2[nH]ccc2c1)C1=NO[C@@H]2CN(c3ccccc3)C[C@H]12	-4%[44.1 µM]
COc1cc(C)c2c(c1C)C[C@H](C(C)C(=O)N1CCN(CCO)CC1)CC2 (stereo partly specified)	i
O=C1CCC2(CCCO2)CCN1Cc1ccc(C(F)(F)F)cc1 (stereo unspecified)	-9%
Cc1ccc(C)c(N2CCN(CCCNC(=O)c3cnn(-c4ccc(F)cc4)c3C3CCN(C(=O)OC(C)(C)C)CC3)CC2)c1	1.3µM*
CN1CCCCCC(O)c2cc(C(=O)NCc3nc4ccccc4n3C)ccc21 (stereo unspecified)	i
CC(C)NC[C@H]1O[C@@H]2C[C@@H](CC(=O)NC(C)C)O[C@@H]2[C@@H]1O	12%[44.1 µM]
COc1ccc(C(=O)N2C[C@@H]3C[C@H](C2)c2ccc(NS(=O)(=O)c4cccc(F)c4)c(=O)n2C3)cc1	i
CCOc1ccccc1C1NC(=O)N(CC(=O)NCc2ccc(F)cc2)C2=C1C(=O)OC2 (stereo unspecified)	-24%
C[C@@H](NC(=O)Cc1ccccc1)c1c(-c2ccc(F)cc2)noc1C(=O)O	i
O=C(NCc1cccc(F)c1)c1ccc2nccn2c1	-12%[44.1 µM]
Cc1ccccc1C(=O)Nc1nc2c(s1)CC(C(C)(C)C)CC2 (stereo unspecified)	5.6µM*
SMILES	Pf Dd2 growth
CC1CCCCN1Cc1c(O)ccc2c(=O)c(-c3ccccc3Cl)c(C(F)(F)F)oc12 (stereo unspecified)	8.9µM*
O=C(c1ccc(Br)o1)N1CCCN(c2cc(-c3ccc(F)cc3)[nH]n2)CC1	-20%
Cc1cccc(-n2nc(C)c(CCC(=O)NC3CC3)c2Oc2ccccc2C)c1	-1%
COc1cccc(C(=O)N2CCC(C(NC(=O)c3cccs3)C(=O)NCC(C)C)CC2)c1 (stereo unspecified)	i
O=C(Nc1ccc2c(N3CCCC3)ncnc2c1)c1ccccc1Cl	13µM*
Cc1ccc(C)c(N2CCN(C(=O)c3cnn(-c4ccccc4Cl)c3C3CCN(C(=O)OC(C)(C)C)CC3)CC2)c1	3.5µM*
COCCn1cnnc1CN(C)c1cc(C2CC(O)C2)ncn1 (stereo unspecified)	-2%
C=CCN1CCN(C(=O)CN2CC3CC(C2)[C@H]2CCCC(=O)N2C3)CC1 (stereo partly specified)	8%
CCN(CC)Cc1ccc2c(c1)CN(C(=O)COc1ccc(C)cc1)CCO2	2.8µM*
CCOc1cccc2sc(NC(=O)c3ccc(S(=O)(=O)N4CCCCC4C)cc3)nc12 (stereo unspecified)	-7%
Cc1ccc(-c2cc3c(n2-c2ccc(C)cc2)CC(C)(C)CC3=O)cc1	-25%[5.79 µM]
COc1ccc(NC(=O)c2cn(CC(C)C)c(=O)c3cc(OC)c(OC)cc23)cc1Cl	11µM*
CCn1nccc1C(=O)Nc1cccc(-c2nnc3n2CCCC3)c1	8.9µM*
COc1ccc(CCNC(=O)c2ccc3c(c2)N(Cc2ccccc2Cl)C(=O)c2ccccc2S3)cc1OC	11µM*
O=C(Cc1c[nH]c2ccccc12)NC1CCc2nn(CC3CC3)c(=O)n2CC1 (stereo unspecified)	13%
O=C(Cc1ccsc1)N1CCC2(CC1)CC(N(Cc1ccccc1)C1CC1)CCO2 (stereo unspecified)	-9%
CNC(C)c1c(F)cccc1F (stereo unspecified)	2%[44.1 µM]
CCOc1cccc(CC(=O)N2CCc3c([nH]c4ccccc34)C2c2ccc(SC)cc2)c1OCC (stereo unspecified)	7.9µM*
O=C(O)COCC(=O)N[C@H]1CCN2C(=O)c3cc(-c4cccs4)ccc3NC(=O)[C@H]12	-2%[44.1 µM]
CCOC(=O)c1c(NC(=O)c2ccc(F)cc2)sc2c1CCC(CC)C2 (stereo unspecified)	20%
O=C(O)CCC(=O)Nc1sc2c(c1C(=O)Nc1ccccc1)CCCCC2	2%
COc1cccc(C2C(C(=O)Nc3ccc(Cl)cc3)=C(C)Nc3nc4ccccc4n32)c1OC (stereo unspecified)	-22%
O=C(c1ccc2cc[nH]c2c1)N1CCC2(CC1)CC(O)CCO2 (stereo unspecified)	-16%
CCc1ccc2ncc(C(=O)c3ccc(C)c(C)c3)c(N3CCC(C(N)=O)CC3)c2c1	-34%
CCCN(CCC)C(=O)C1CCN(c2ncnc3c2nc2n3CCCCC2)CC1	-20%
SMILES	Pf Dd2 growth
N#Cc1ccc(CN2CC3(Cc4ccccc4NC3=O)C2)cc1	2%
COc1cccc(CC(=O)N2CC(CO)C3(CCNCC3)C2)c1 (stereo unspecified)	39%
O=C(Cn1ncc2c3ccccc3n(Cc3ccccc3)c2c1=O)N1CCCCCC1	3%
Cn1cc(CN2CCNc3cc(-c4ccccc4)ncc3C2)cn1	i
C=Cc1ccc(Cn2c(C(=O)O)c(CNCc3ccccc3)c3ccc(C)cc32)cc1	7.9µM*
Cc1ccc(NC(=O)NCC2CCOCC2)c(C)c1	14%
CC(C)(C)OC(=O)N1CCC(NC(=O)c2nc(-c3ccccc3)c3ccccn23)CC1	-8%
CCOC(=O)c1cccc(NC(=O)c2c(C)oc3ccn(Cc4ccc(F)cc4)c(=O)c23)c1	-16%
Cc1ccc(C(=O)N2CCN(C(=O)N3CC4CC(C3)[C@H]3CCCC(=O)N3C4)CC2)s1 (stereo partly specified)	5%
CCCN(CC1CC1)C(=O)C1CCC(=O)N(CCc2ccc(Cl)cc2)C1 (stereo unspecified)	-23%
Cc1cn2nnc(C(=O)NCc3ccncc3)c2c(=O)[nH]1	57%
CCCN1CCCC2(Cc3ccccc3CN(C(=O)C3CCN(C)CC3)C2)C1 (stereo unspecified)	-18%
COc1ccc(CN2C(=O)[C@@H]3C[C@@H](O)CN3C3(CN(Cc4ccncc4)C3)C2=O)cc1	6%[44.1 µM]
CCOCc1nc(C2CCCN(C(=O)c3ccco3)C2)no1 (stereo unspecified)	i
Cc1nc(N2CCC(NC(=O)c3cccs3)CC2)cc(C(F)(F)F)n1	5µM*
COCC(=O)N1CCc2nc(-c3ccc(Cl)cc3)nc(-c3ccccc3)c2C1	1%
O=c1ncn(CC2CC2)c2ccc(-c3ccc(F)cc3F)nc12	i
Cc1cnn(CC(=O)N2CCC(Cn3c(C)cnc3C3CC3)CC2)c1	-12%

Screening results from PubChem.
